Results on eleven molecules are retold here after PubChem BioAssay (EPA / NIEHS).

Records with an inconclusive call do not appear. Active and inactive are the calls of the source. Rule for the calls: active = hit-call score of the fitted dose curve at least 0.9, where 1 is the maximum; inconclusive = response in the unintended direction; inactive = score below 0.9.

human Thromboxane A2 Receptor (TXA2), TBXA2R (gene 6915), sequence (P21731 whole entry, looked up): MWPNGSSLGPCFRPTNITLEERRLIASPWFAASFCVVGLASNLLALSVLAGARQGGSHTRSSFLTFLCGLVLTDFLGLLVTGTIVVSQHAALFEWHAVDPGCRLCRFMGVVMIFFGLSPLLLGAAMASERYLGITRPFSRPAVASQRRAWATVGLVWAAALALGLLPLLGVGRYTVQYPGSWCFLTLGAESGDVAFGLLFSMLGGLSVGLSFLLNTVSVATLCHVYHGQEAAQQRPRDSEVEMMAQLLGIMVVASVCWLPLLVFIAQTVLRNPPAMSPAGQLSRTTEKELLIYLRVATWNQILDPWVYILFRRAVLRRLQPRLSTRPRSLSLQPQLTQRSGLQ

The experiment addresses human Thromboxane A2 Receptor (TXA2), TBXA2R (gene 6915) (UniProt P21731). Nature of the experiment: NVS_GPCR_hTXA2: NovaScreen (NVS) G Protein-Coupled Receptor Assay for human Thromboxane A2 Receptor (TXA2) (AID 2283282).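 Note: actives reduce bound radioligand signal relative to DMSO baseline.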 As for the experimental part: NVS_GPCR_hTXA2 is a biochemical, single-readout assay that uses extracted gene-proteins from Human platelets in a cell-free assay. Measurements were taken 1 hour after chemical dosing in a 96-well plate.NVS_GPCR_hTXA2 is one of one assay component(s) measured or calculated from the NVS_GPCR_hTXA2 assay. It is designed to make measurements of radioligand binding, a form of binding reporter, as detected with scintillation counting signals by Filter-based radiodetection technology.Data from the assay component NVS_GPCR_hTXA2 was analyzed into 1 assay endpoint. This assay endpoint, NVS_GPCR_hTXA2, was analyzed in the positive analysis fitting direction relative to DMSO as the negative control and baseline of activity. Using a type of binding reporter, loss-of-signal activity can be used to understand changes in the binding as they relate to the gene TBXA2R. Furthermore, this assay endpoint can be referred to as a primary readout, because the performed assay has only produced 1 assay endpoint. To generalize the intended target to other relatable targets, this assay endpoint is annotated to the gpcr intended target family, where the subfamily is rhodopsin-like receptor.
Binding assays used specific radioligands (tritiated, iodinated) with non-radioactive competitive displacement ligands in agonist or antagonist protocols (as indicated) and various reference compounds and inhibitors to titrate specific binding to receptors and transporters. Most enzyme assays (CYPs, kinases, phosphatases, proteases, HDACs) used recombinant protein and specific substrates (fluorescence mostly, some colorimetric and radioactive) and inhibitors, followed by a biochemical separation of substrate and product. All assays for the biochemical HTS were initially run in duplicate at a single concentration (10 uM for CYP450 assays and 25 uM for all others). […] Each assay was run with positive and negative controls, and concurrent controls on every plate. The follow-up (secondary) screen tested active chemical-pairs in concentration series, as well as a few additional assays not tested in the primary screen, some selected negative inactives, and several cases re-run in the concentration series for confirmatory purposes.
For `CC(=O)[O][Hg][c]1ccccc1`, the AC50 is 5.62 µM (active).

`N#CCc1ccc(Cl)cc1`: the molecule was called inactive.

On to `COP(=S)(OC)Oc1ccc(Sc2ccc(OP(=S)(OC)OC)cc2)cc1`, for which the AC50 was 25 µM (active).

For the molecule `C(=NC1CCCCC1)=NC1CCCCC1`, the AC50 was 2.87 µM (active).

`CCCCCCCCC(=O)NCc1ccc(O)c(OC)c1`: the result was inactive.

Turning to `COc1ccc(OC)c(C=O)c1`, the outcome was inactive.

`CCSC(C)CC1CC(=O)C(C(CC)=NOC/C=C/Cl)=C(O)C1` (stereo unspecified): the AC50 is 3.42 µM (active).

On to `C=C(C)C(=O)[O][Sn]([CH2]CCC)([CH2]CCC)[CH2]CCC`, for which the AC50 was 5.96 µM (active).

As for `O=C(O)C(F)(F)C(F)(F)C(F)(F)C(F)(F)C(F)(F)C(F)(F)C(F)(F)C(F)(F)C(F)(F)C(F)(F)F`, the molecule was called inactive.

As to `CCNc1nc(NC(C)(C)C)nc(SC)n1`, the result was inactive.

On to `CC(C)(C)CC(C)(C)c1ccc(O)cc1`, for which the half-maximal activity concentration (AC50) was 43.7 µM (active).

The term AC50 denotes the concentration giving half of the maximal activity seen.
